Measured values reported in PubChem BioAssay AID1159580 (chemical genetic matrix, 2015).
The whole screen tested about 5,500 compounds, of which about 2,000 (36%) were called active. Not shown: some 18% with an inconclusive outcome. This is one part of the list. A number with no mark means an inactive call. No stated cut-off is given here; in the data, active means normalized growth mostly below about 0.91 (no sharp cut-off); inconclusive means no clear call, values can overlap the other calls; inactive means mostly above about 0.92.

Assay: chemical genetic growth profiling, strain panel (AID 1159580);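 further: tested at 20 µM; growth read once vehicle control cultures reached saturation at 30 °C; 1 = growth at the plate median or of vehicle wells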
Details: S. cerevisiae deletion strains, growth OD

For `O=c1c2ccccc2oc2ccc(O)cc12`, the normalized growth (locus YBR021W, strain FUR4, stronger effect = lower value) was 1.13, the normalized growth (locus YBR229C, strain ROT2, stronger effect = lower value) was 0.952 and the normalized growth (locus YCL029C, strain bik1, stronger effect = lower value) was 0.865 (active). For the same compound, the normalized growth (locus YDL035C, strain GPR1, stronger effect = lower value) was 0.814 (active), the normalized growth (locus YDL074C, strain BRE1, stronger effect = lower value) was 0.737 (active) and the normalized growth (locus YDL101C, strain DUN1, stronger effect = lower value) was 0.791 (active). For the same compound, the normalized growth (locus YDL134C, strain PPH21, stronger effect = lower value) was 0.759 (active), the normalized growth (locus YDL185W, strain tfp1, stronger effect = lower value) was 0.901 (active) and the normalized growth (locus YDL192W, strain arf1, stronger effect = lower value) was 0.864 (active). The normalized growth (locus YDR101C, strain arx1, stronger effect = lower value) was 0.922, the normalized growth (locus YDR162C, strain NBP2, stronger effect = lower value) was 0.368 (active) and the normalized growth (locus YDR318W, strain mcm21, stronger effect = lower value) was 0.896 (active). The normalized growth (locus YDR388W, stronger effect = lower value) was 0.937, the normalized growth (locus YDR502C, strain sam2, stronger effect = lower value) was 0.895 (active) and the normalized growth (locus YEL061C, strain CIN8, stronger effect = lower value) was 0.863 (active). It also gave a normalized growth (locus YER110C, stronger effect = lower value) of 0.919, a normalized growth (locus YER155C, strain BEM2, stronger effect = lower value) of 0.978 and a normalized growth (locus YER167W, strain BCK2, stronger effect = lower value) of 0.949. The normalized growth (locus YGL078C, strain dbp3, stronger effect = lower value) was 0.962, the normalized growth (locus YGL086W, strain mad1, stronger effect = lower value) was 0.854 (active) and the normalized growth (locus YGL248W, strain PDE1, stronger effect = lower value) was 0.811 (active). The normalized growth (locus YGR078C, strain PAC10, stronger effect = lower value) was 0.736 (active), the normalized growth (locus YGR135W, strain pre9, stronger effect = lower value) was 0.856 (active) and the normalized growth (locus YGR252W, strain gcn5, stronger effect = lower value) was 0.847. The normalized growth (locus YHR030C, strain SLT2, stronger effect = lower value) was 0.738 (active), the normalized growth (locus YHR079C, strain IRE1 (second series), stronger effect = lower value) was 0.961 and the normalized growth (locus YHR094C, strain hxt1, stronger effect = lower value) was 0.977. For the same compound, the normalized growth (locus YHR129C, strain ARP1, stronger effect = lower value) was 0.889 (active), the normalized growth (locus YHR200W, strain rpn10, stronger effect = lower value) was 0.956 and the normalized growth (locus YIL066C, strain RNR3, stronger effect = lower value) was 0.767 (active). The normalized growth (locus YIL073C, strain SPO22, stronger effect = lower value) was 0.815, the normalized growth (locus YIL125W, strain kgd1, stronger effect = lower value) was 0.962 and the normalized growth (locus YIR030C, strain dcg1, stronger effect = lower value) was 0.933. For the same compound, the normalized growth (locus YJL095W, strain BCK1, stronger effect = lower value) was 0.516 (active), the normalized growth (locus YJL134W, strain LCB3, stronger effect = lower value) was 0.941 and the normalized growth (locus YJL168C, strain set2, stronger effect = lower value) was 0.948. For the same compound, the normalized growth (locus YJL187C, strain SWE1 (second series), stronger effect = lower value) was 0.828 (active), the normalized growth (locus YJR043C, strain POL32, stronger effect = lower value) was 0.981 and the normalized growth (locus YKL009W, strain mrt4, stronger effect = lower value) was 0.939. The normalized growth (locus YKL068W, stronger effect = lower value) was 1.01, the normalized growth (locus YKL085W, strain MDH1 (second series), stronger effect = lower value) was 0.976 and the normalized growth (locus YKL085W, strain MDH1, stronger effect = lower value) was 0.976. For the same compound, the normalized growth (locus YKR001C, strain vps1, stronger effect = lower value) was 0.509 (active), the normalized growth (locus YLR039C, strain RIC1, stronger effect = lower value) was 0.49 (active) and the normalized growth (locus YLR058C, strain SHM2, stronger effect = lower value) was 0.886 (active). The normalized growth (locus YLR102C, strain apc9, stronger effect = lower value) was 0.984, the normalized growth (locus YLR262C, strain YPT6, stronger effect = lower value) was 0.461 (active) and the normalized growth (locus YLR268W, strain sec22, stronger effect = lower value) was 0.859 (active). For the same compound, the normalized growth (locus YLR330W, strain CHS5, stronger effect = lower value) was 0.834 (active), the normalized growth (locus YLR342W, strain FKS1 (second series), stronger effect = lower value) was 0.918 and the normalized growth (locus YLR371W, strain rom2, stronger effect = lower value) was 0.894 (active). For the same compound, the normalized growth (locus YLR418C, strain cdc73, stronger effect = lower value) was 0.786 (active), the normalized growth (locus YML016C, strain PPZ1, stronger effect = lower value) was 0.915 (active) and the normalized growth (locus YML032C, strain rad52, stronger effect = lower value) was 0.757 (active). The normalized growth (locus YML124C, strain tub3, stronger effect = lower value) was 0.945, the normalized growth (locus YMR078C, strain ctf18, stronger effect = lower value) was 0.938 and the normalized growth (locus YMR223W, strain ubp8, stronger effect = lower value) was 0.895 (active). For the same compound, the normalized growth (locus YMR263W, strain SAP30, stronger effect = lower value) was 0.833 (active), the normalized growth (locus YMR307W, strain GAS1, stronger effect = lower value) was 0.881 and the normalized growth (locus YNL067W, strain RPL9B, stronger effect = lower value) was 0.871. The normalized growth (locus YNL233W, strain BNI4, stronger effect = lower value) was 0.782 (active), the normalized growth (locus YNL250W, strain rad50, stronger effect = lower value) was 0.917 and the normalized growth (locus YNL271C, strain bni1, stronger effect = lower value) was 0.915 (active). The normalized growth (locus YNL298W, strain CLA4, stronger effect = lower value) was 0.941, the normalized growth (locus YNL307C, strain MCK1, stronger effect = lower value) was 0.63 (active) and the normalized growth (locus YNL322C, strain KRE1, stronger effect = lower value) was 0.948. For the same compound, the normalized growth (locus YNR052C, strain pop2, stronger effect = lower value) was 0.871 (active), the normalized growth (locus YOL012C, strain htz1) was 1.06 and the normalized growth (locus YOL147C, strain pex11, stronger effect = lower value) was 0.926 (active). For the same compound, the normalized growth (locus YOR061W, strain CKA2, stronger effect = lower value) was 0.924, the normalized growth (locus YOR069W, strain VPS5, stronger effect = lower value) was 0.919 (active) and the normalized growth (locus YOR136W, strain idh2, stronger effect = lower value) was 0.957. For the same compound, the normalized growth (locus YOR144C, strain elg1, stronger effect = lower value) was 0.943, the normalized growth (locus YOR184W, strain ser1, stronger effect = lower value) was 0.746 (active) and the normalized growth (locus YOR316C, strain cot1, stronger effect = lower value) was 0.967. For the same compound, the normalized growth (locus YPL055C, strain LGE1, stronger effect = lower value) was 0.827, the normalized growth (locus YPL241C, strain CIN2, stronger effect = lower value) was 0.941 and the normalized growth (locus YPR119W, strain clb2, stronger effect = lower value) was 0.949. The normalized growth (locus YPR141C, strain kar3, stronger effect = lower value) was 0.965, the normalized growth (locus YPR163C, strain tif3, stronger effect = lower value) was 0.772 (active) and the normalized growth (locus YPR167C, strain met16, stronger effect = lower value) was 0.934. For the same compound, the normalized growth (strain wtn01, stronger effect = lower value) was 0.931.
